Measured values published in PubChem BioAssay AID434947 (Broad Institute, 2010).
Screen size: about 2,200 compounds; about 15 (0.7%) were called active.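 How the source made its calls: active means fitted half-maximal concentration for loss of luminescence signal no more than a set limit of log units above the top tested concentration; inconclusive means flat fit with 30 to 70% signal loss, or invalid fit; inactive means half-maximal concentration above that set limit.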 This excerpt belongs to a sample that is enriched for actives.

assay: ADP-Glo luciferase signal interference – biochemical, luminescence, cell-free, homogeneous, artefact control for GSK3beta inhibitor project, dose response (AID 434947); details: Cell-free ADP-Glo reagents, 5 uM ADP;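 further: kinase-free counter screen of ADP-Glo detection reagents for GSK3beta hits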

SMILES	EC50
COC(=O)c1nnn(-c2nonc2N)c1CSc1ccc(Cl)cc1	> 30 µM (inactive)
COc1ccc(C(=O)c2sc(Nc3ccccc3)nc2C)cc1	> 30 µM (inactive)
Cn1c(=O)c2[nH]c(CCCC(=O)O)nc2n(Cc2ccccc2)c1=S	> 30 µM (inactive)
CCC(C)Nc1nc(N)c([N+](=O)[O-])c(NCc2ccccc2)n1 (centres undefined)	> 30 µM (inactive)
CSc1nc(NCCCN(C)C)c2c3c(sc2n1)CN(C)CC3	> 30 µM (inactive)
CC1(C)CC(=O)C=C(Nc2ccc3c(c2)OCCO3)C1	> 30 µM (inactive)
COc1cccc(C(=O)CSc2nccn2C)c1	> 30 µM (inactive)
Nc1nc(NCCCN2CCOCC2)nc(Nc2ccc(Cl)cc2)c1[N+](=O)[O-]	> 30 µM (inactive)
CC(C)CCNc1nc(N)c([N+](=O)[O-])c(NCC2CCCO2)n1 (centres undefined)	> 30 µM (inactive)
N#Cc1c(-c2ccccc2)nc(SCC(=O)Nc2ccc(OC(F)(F)Cl)cc2)[nH]c1=O	> 30 µM (inactive)
CCSc1ccc2nnc(-c3cccs3)n2n1	> 30 µM (inactive)
COc1ccc(-c2nn(-c3ccccc3)cc2C(=O)O)cc1	> 30 µM (inactive)
O=C1Nc2cc(C(=O)NCCCN3CCOCC3)ccc2S/C1=C/c1ccccc1F	> 30 µM (inactive)
OCCNc1nc(-c2cccnc2)nc2ccccc12	> 30 µM (inactive)
COc1ccc(Nc2ccccc2C(=O)O)cc1	> 30 µM (inactive)
CCn1c(/C=C/N(C(C)=O)c2ccccc2)[n+](CC)c2ccc(Cl)cc21	> 30 µM (inactive)
COc1cccc(C(=O)Nc2nnc(C(C)C)s2)c1	> 30 µM (inactive)
O=c1c2[nH]c3ccccc3c2ncn1C1CCCCC1	> 30 µM (inactive)
Clc1ccc(-c2nnc(-c3ccccc3)c(N3CCSCC3)n2)cc1	> 30 µM (inactive)
O=C1Nc2cc(C(=O)NCCCN3CCCC3)ccc2S/C1=C/c1ccccc1F	> 30 µM (inactive)
CN(C)c1ccc(C(=O)NN2C(=O)c3ccccc3C2=O)cc1	> 30 µM (inactive)

SMILES	EC50
O=C(O)COc1ccc(C(=O)c2ccccc2)cc1	> 30 µM (inactive)
COc1cc(/C=C2/SC(=Nc3ccc(O)cc3)NC2=O)ccc1O	> 30 µM (inactive)
CCSc1nc2sc3c(c2c(=O)n1-c1ccccc1)CCN(C)C3	> 30 µM (inactive)
COc1cccc(C(=O)NCC(=O)N/N=C(C)\C=C\c2ccccc2)c1	> 30 µM (inactive)
Cc1csc(SCC(=O)Nc2ccc(Cl)cn2)n1	> 30 µM (inactive)
O=C(CCSc1nnc(-c2ccncc2)o1)Nc1ccc(F)cc1	> 30 µM (inactive)
Cc1ccnc(SCCn2c(N3CCOCC3)nc3c2c(=O)[nH]c(=O)n3C)n1	> 30 µM (inactive)
COc1ccc(C(=O)c2sc(Nc3ccccc3)nc2N)cc1	> 30 µM (inactive)
CCCCC(CC)C(=O)Nc1ncc([N+](=O)[O-])s1 (centres undefined)	> 30 µM (inactive)
O=C(Nc1ccnn1C1CCN(Cc2cccc(OCCO)c2)CC1)C1CCCC1	> 30 µM (inactive)
CCN(CC)Cc1c(O)ccc2occ(C(=O)c3ccc(OC)cc3)c12	> 30 µM (inactive)
Cn1c(=S)n(CCC(=O)O)c2ccccc21	> 30 µM (inactive)
CN(C)CCCNc1ccc(-c2cc(Nc3cccc(Cl)c3)ncn2)cn1	> 30 µM (inactive)
CN1CCN(c2nc(-c3ccccc3)nc(-c3ccccc3)c2C#N)CC1	> 30 µM (inactive)
NS(=O)(=O)c1ccc(CCNC(=O)CSc2nc3ccsc3c(=O)n2C2CC2)cc1	> 30 µM (inactive)
c1ccc(CNc2nc(-c3cccnc3)nc3ccccc23)cc1	> 30 µM (inactive)
O=C(CS(=O)(=O)c1ccccc1)Nc1ncc([N+](=O)[O-])s1	> 30 µM (inactive)
CC(=O)C(Sc1ccc2nnc(-c3ccc(F)cc3)n2n1)C(C)=O	> 30 µM (inactive)
CC(C)c1ccc(NC2=CC(=O)CC(C)(C)C2)cc1	> 30 µM (inactive)
COc1cccc2cc(C(=O)OC(C)C(=O)c3ccc(C)cc3)c(=O)oc12 (centres undefined)	> 30 µM (inactive)
Nc1nc(NCCO)nc(NCC2CCCO2)c1[N+](=O)[O-] (centres undefined)	> 30 µM (inactive)

SMILES	EC50
N#Cc1c(N)n(-c2cccc(O)c2)c2nc3ccccc3nc12	> 30 µM (inactive)
COC(CNC(=O)CCc1c(C)nc2c(c(C)nn2-c2ccc(C)cc2)c1C)OC	> 30 µM (inactive)
Cc1cc(NC(=O)/C=C/c2cccc(F)c2)n(-c2nc3ccccc3[nH]2)n1	> 30 µM (inactive)
CC(C)OCCCN1CN(S(=O)(=O)c2cccc(Cl)c2)c2nc3ccccc3nc21	> 30 µM (inactive)
Cc1nn(-c2ccccc2)c2c1cc1c(=O)n(C)c(=O)nc-1n2-c1ccccc1F	> 30 µM (inactive)
CCCn1c(SCC(=O)Nc2ccc(Cl)cn2)nnc1C1CC1	> 30 µM (inactive)
O=C(Nc1cc(-c2ccccc2)[nH]n1)c1ccccc1	> 30 µM (inactive)
COc1cc(SC)ccc1C(=O)OCC(=O)NCCNC(=O)COC(=O)c1ccc(SC)cc1OC	> 30 µM (inactive)
CC(C)CCSc1nnc(N)s1	> 30 µM (inactive)
CC(C(=O)NCc1ccco1)n1cc([N+](=O)[O-])cn1 (centres undefined)	> 30 µM (inactive)
CC(C)N1C(=O)N(c2ccc(Cl)cc2)C(C)(O)CC1(C)C (centres undefined)	> 30 µM (inactive)
CCCc1cc(O)c2c(C)cc(=O)oc2c1	> 30 µM (inactive)
COc1cc(OC)c(OC)cc1CNCC1COc2ccccc2O1 (centres undefined)	> 30 µM (inactive)
COc1cc(C(c2nnnn2C(C)(C)C)N2CCN(c3nc4ccccc4s3)CC2)ccc1O (centres undefined)	> 30 µM (inactive)
Cn1cc(S(=O)(=O)NCc2ccc(F)cc2)c(=O)n(C)c1=O	> 30 µM (inactive)
Cc1[nH]nc2c1C(c1ccc(N(C)C)cc1)C1=C(CC(C)(C)CC1=O)N2 (centres undefined)	> 30 µM (inactive)
CCCOc1ccc(-c2c(C(=O)N/N=C(\C)c3ccco3)nnn2-c2nonc2N)cc1	> 30 µM (inactive)
COc1ccc(C(=O)OCCc2ccc(O)cc2)cc1	> 30 µM (inactive)
CCCCc1cc(=O)oc2cc(C)cc(OC(C)C(=O)O)c12 (centres undefined)	> 30 µM (inactive)
COc1cccc(C(=O)Nc2nc3ccccc3s2)c1	> 30 µM (inactive)
COc1ccc(C(=O)O/N=C(\C)c2ccccc2)cc1	24 µM (active)

SMILES	EC50
COc1cccc(N=Nc2c(N)[nH][nH]c2=O)c1	> 30 µM (inactive)
CS(=O)(=O)N(Cc1ccccc1)c1ccc(C(=O)Nc2ccccc2Sc2ccccc2)cc1	> 30 µM (inactive)
CC(C(=O)NCc1ccccc1)n1cc([N+](=O)[O-])cn1 (centres undefined)	> 30 µM (inactive)
CC1=C(C(=O)Nc2ccccc2F)C(c2cccs2)C2=C(CCCC2=O)N1 (centres undefined)	> 30 µM (inactive)
Cc1ccccc1-c1nnc(SCc2ccc(F)cc2)o1	> 30 µM (inactive)
Cc1nc(NCCCn2ccnc2)c2ccccc2n1	> 30 µM (inactive)
CCCCn1nc(NC(=O)CCC)c2cc3cc(OC)ccc3nc21	> 30 µM (inactive)
CN(C)S(=O)(=O)c1cc(NC(=O)COC(=O)Cc2ccc(Br)cc2)ccc1Cl	> 30 µM (inactive)
COc1ccc(Cl)cc1NC(=O)CS(=O)(=O)c1cccc2nsnc12	> 30 µM (inactive)
Cc1ccc2c(C)c(C(=O)Nc3nnc(C)s3)oc2c1	> 30 µM (inactive)
CN(CCO)c1cc(N2CCC3(CC2)OCCO3)c2nonc2c1[N+](=O)[O-]	> 30 µM (inactive)
COc1ccc2nc(C)cc(N3CCOCC3)c2c1	> 30 µM (inactive)
Cc1ccc(S(=O)(=O)NCC2COc3ccccc3O2)cc1 (centres undefined)	> 30 µM (inactive)
COc1ccc(-c2cc(C(F)(F)F)nc(SCCC(=O)N3CCOCC3)n2)cc1	> 30 µM (inactive)
Cc1ccc(C(=O)O/N=C(\N)c2ccccn2)c(C)c1	17.6 µM (active)
O=C(Nc1ccccc1)Nc1ccncc1	> 30 µM (inactive)
Cc1cnc(C(=O)OCC(=O)N2c3ccccc3CC2C)cn1 (centres undefined)	> 30 µM (inactive)
O=C1CC(c2ccc(O)c(O)c2)Oc2cc(O)cc(O)c21 (centres undefined)	> 30 µM (inactive)
Cc1ccc2sc(N3CCN(CCNC(=O)c4ccco4)CC3)nc2c1C	> 30 µM (inactive)
N#Cc1ccc(CSc2nnc(-c3ccncc3)o2)cc1	> 30 µM (inactive)
Cc1ccc(Sc2ccc(/C=N/O)cc2[N+](=O)[O-])cc1	> 30 µM (inactive)
